Among all 2,200 compounds or so, about 1,200 (55%) were called active. So high a share suggests a set chosen from earlier hits. The list shows a part of the results. Unmarked numbers belong to inactive results. The limit is not given here; nearly all actives have IC50 up to about 92 µM.
Assay: counter assay for TAg ATPase ADP read-out – biochemical, ADP-Hunter, fluorescence, counter-screen (AID 2501);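 also: purified T antigen ATPase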;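 as to inhibition: 0% = enzyme with vehicle and 100% = reference inhibitor wells; higher means more inhibition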
Details: series mostly up to 100 µM; inhibition: at the top concentration

Row | SMILES | IC50 | inhibition
1 | CN(C)c1ccc(CNc2ccc3c(c2)ncn3C)cc1 | 13.5 µM (active) | –
2 | COc1ccc(N2C(=S)NC3c4cc(Cl)ccc4OC2(C)C3C(=O)N(C)C)cc1 (configuration not stated) | – | 12.2% [at 50 µM]
3 | CN1C(=O)C2C(c3ccc(N(C)C)cc3)=NN(Cc3ccccc3)C2C1=O (configuration not stated) | 9.4 µM (active) | –
4 | O=C(c1ccco1)N1CCCC(Nc2ccc3c(c2)OCCO3)C1 (configuration not stated) | 13.5 µM (active) | –
5 | Nc1ccc(-n2nncc2-c2ccc(Cl)cc2)cc1 | – | 28.3%
6 | COc1ccc(NC2SC(=O)N(C)C2=O)cc1 (configuration not stated) | 91 µM (active) | –
7 | O=C(c1cccs1)N1CCN(C(=O)C2CCCO2)CC1 (configuration not stated) | – | 18.1%
8 | CCOC(=O)CN1C(=O)CC(c2ccc([N+](=O)[O-])cc2)C1=O (configuration not stated) | – | -22.7%
9 | Cc1nc2cc(NCc3nc4ccccc4n3Cc3ccccc3)ccc2n1C | – | 26.8%
10 | CN(C)c1ccc(NS(=O)(=O)c2cccc(Cl)c2)cc1 | 13 µM (active) | –
11 | CNC(=O)c1ccc(-c2sc3nc(N4CCOCC4)c4c(c3c2N)CC(C)(C)OC4)o1 | 3.18 µM (active) | –
12 | Cc1ccc2nc(-c3ccccn3)c(NC3CCCC3)n2c1 | 10.1 µM (active) | –
13 | CN(C)c1ccc(NC(=O)COC(=O)CCC(=O)c2ccc(F)cc2)cc1 | 4.64 µM (active) | –
14 | COc1cc(/C=C2\C(C)=C(C#N)c3nc(N)c(C#N)c(C)c32)ccc1OCC(=O)O | – | 25.9%
15 | Cn1c(CCC(=O)Nc2cc(S(C)(=O)=O)ccc2Cl)nc2cc(S(=O)(=O)N3CCOCC3)ccc21 | – | -11.3%
16 | CN1C(=O)NC(c2ccc(O)cc2)C2=C1CN(c1ccc(O)cc1)C2=O (configuration not stated) | 4.84 µM (active) | –
17 | O=C(O)c1ccccc1-c1c2cc(I)c(=O)c(I)c-2oc2c(I)c(O)c(I)cc12 | – | -1.2%
18 | N=C1/C(=C\c2ccc(Br)o2)C(=O)N=C2SC(CC(=O)N3CCCCC3)=NN12 | – | 0.15%
19 | Cc1nc2ccccc2c(=O)n1/N=C/c1cn(-c2ccccc2)nc1-c1cccs1 | – | -4.96%
20 | CC1(C)CC(=O)C(C=Nc2ccc(O)cc2)=C(O)C1 | 2.78 µM (active) | –
21 | COc1cc(/C=C2/C(C)=C(C#N)c3nc(N)c(C#N)c(C)c32)ccc1OCC(=O)O | – | 16.5%
22 | O=Cc1sc(=O)n(Cc2cccc(C(=O)O)c2)c1Cl | – | 24.6%
23 | NC(=O)NCCCC(=O)OCC(=O)c1ccc2ccccc2c1 | – | -5.96%
24 | CCOC(=O)c1c(NC(C)=O)sc2c(O)c(Br)cc(Br)c12 | 28.4 µM (active) | –
25 | COc1ccc(N=Nc2c(N)n[nH]c2N)cc1 | 6.12 µM (active) | –
26 | CC(=O)Nc1sc(N/N=C\c2ccco2)nc1-c1cccs1 | 74 µM (active) | –

Row | SMILES | IC50 | inhibition
27 | CN1C=CC=C/C1=C(\C#N)c1nc2ccccc2[nH]1 | 4.36 µM (active) | –
28 | O/N=C(\c1ccc2c(c1)OCCO2)C1CCCCC1 | – | -5.27%
29 | CC(=O)Nc1ccc(OCCOc2ccc(/C=C3\C(=N)N4N=C(C)SC4=NC3=O)cc2)cc1 | – | -24.2%
30 | Cc1cccc(/C(N)=N/OC(=O)N2c3ccccc3Sc3ccccc32)c1 | 79.6 µM (active) | –
31 | CCOC(=O)C1(Cc2ccc(Cl)cc2)CCN(C(=O)CCc2ccncc2)CC1 | – | -4.52%
32 | CCCC(=O)N=c1sc2c(OC)ccc(OC)c2n1C | – | 4.9%
33 | C=CCn1c(-c2ccc3ncccc3c2)n[nH]c1=S | – | 22.6%
34 | C/C(=N/OC(=O)C1CC1)c1cc(-c2ccc(Cl)cc2)no1 | – | 25.3%
35 | CCN(CC)CCNC(=O)CCCCn1c(=S)[nH]c2c([nH]c3ccc(OC)cc32)c1=O | 4.99 µM (active) | –
36 | O=[N+]([O-])c1cc(CN2CCCC2)c2cccnc2c1O | – | -20.7%
37 | c1ccc(-c2cccc(-c3ccccn3)n2)nc1 | – | -3.39%
38 | COc1ccc(CCNc2ccc(C(CC(N)=O)NC(=O)Cc3ccc(Br)cc3)cc2[N+](=O)[O-])cc1 (configuration not stated) | – | -20%
39 | Oc1ccc(N2CCN(C(c3ccncc3)c3nnnn3C3CCCC3)CC2)cc1 (configuration not stated) | 3.39 µM (active) | –
40 | CS(=O)(=O)c1ccc2c(c1)SC1=NC(=O)/C(=C/c3ccco3)C(=N)N12 | – | 2.61%
41 | N#C/C(C(=O)Nc1ccc(Cl)cc1)=C(/S)Nc1ccccc1 | 21.8 µM (active) | –
42 | CN(C)c1ccc(NC(=O)CN2C(=O)CC(c3ccccc3)=Nc3ccccc32)cc1 | 5.09 µM (active) | –
43 | Cc1cc(/C=C2\SC(=S)NC2=O)c(C)n1-c1cccc(O)c1 | – | 6.67%
44 | O=C(CCN1C(=O)/C(=C\c2ccco2)SC1=S)Nc1ccc(C(=O)O)c(O)c1 | – | -4.22%
45 | CC(C(=O)Nc1ccc(C(=O)O)c(O)c1)N1C(=O)/C(=C\c2ccco2)SC1=S (configuration not stated) | – | 21%
46 | O=[N+]([O-])c1ccc(Sc2nc3ccccc3o2)c([N+](=O)[O-])c1 | – | 3.97%
47 | Cc1ccc(/C(O)=C2/C(=O)C(=O)OC2c2ccc(Cl)cc2)cc1 (configuration not stated) | – | -3.47%
48 | COc1cc(NS(=O)(=O)c2ccc(NC(=S)NC(=O)/C=C/c3ccco3)cc2)ncn1 | – | 10.9%
49 | CC1=C(C)CS(=O)N(S(=O)(=O)c2ccc(Cl)cc2)C1 (configuration not stated) | – | 11.5%
50 | O=[N+]([O-])c1c(Nc2ccc(O)cc2)cc(Cl)c2nonc12 | 26.9 µM (active) | –
51 | CCOC(=O)C1CCN(c2ncnc3c2nnn3Cc2ccccc2Cl)CC1 | – | -12.6%
52 | COC(=O)NNC(=O)c1ccccc1C | – | -37.6%

Row | SMILES | IC50 | inhibition
53 | N#CCn1c(CCl)nc2ccccc2c1=O | – | -26.1%
54 | Cc1coc2c(O)cc3c(c12)OC1(N2CCCCC2)C(=O)NCCCC31 (configuration not stated) | – | -156%
55 | O=C(c1ccco1)N1CCN(C(=O)N2CCCC2)CC1 | – | 14.6%
56 | NNC(=O)c1sc2cc(C(F)(F)F)cnc2c1-c1ccccn1 | – | -6.44%
57 | CC(=O)Nc1ccccc1O | 2.63 µM (active) | –
58 | CC(=O)CC1OC(=O)C(Br)=C1NCc1ccccc1 (configuration not stated) | – | 6.4%
59 | CCS(=O)(=O)C1=NN2C(=N)/C(=C\c3ccc(SCc4ccco4)o3)C(=O)N=C2S1 | – | 21.2%
60 | O=c1ccc2cc(O)c(O)cc2o1 | 11.3 µM (active) | –
61 | Cc1ccsc1C(=O)NCc1ccccc1Cl | 81.4 µM (active) | –
62 | Cc1ccc(-c2c3c([nH]c(=S)c2C#N)CCCC3)o1 | – | 15.4% [at 50 µM]
63 | Cc1ccsc1/C=N/n1c(-c2cccnc2)n[nH]c1=S | 25 µM (active) | –
64 | O=C(c1cccc(-c2ccc(O)cc2)c1)N1CCOCC1 | 4.07 µM (active) | –
65 | CCCc1cc(=O)[nH]c(Nc2ccc(O)cc2)n1 | 3.17 µM (active) | –
66 | CCCc1nc2ccccc2c(=O)n1/N=C/c1ccc(O)c(O)c1 | 10.5 µM (active) | –
67 | C=CCOc1cccc(CNc2ccc3[nH]c(=O)[nH]c3c2)c1 | 4.29 µM (active) | –
68 | CN(C)c1nn(C(=O)Nc2ccc(Cl)cc2Cl)cc1-c1ccccc1 | 14.8 µM (active) | –
69 | COc1ccc(C(=O)Nc2ccc(O)c3ccccc23)cc1 | 13.1 µM (active) | –
70 | COc1cc(/C=N/Nc2nc3ccccc3o2)cc(OC)c1O | 6.58 µM (active) | –
71 | COc1cc(SC)ccc1C(=O)N1CCN(Cc2ccccc2)CC1 | – | -2.78%
72 | Cc1ccc2c(c1)NC(=O)c1cccnc1N2 | 4.54 µM (active) | –
73 | NC(=O)/C(=C/c1ccco1)C(N)=S | – | 23.5%
74 | COCCN(C(=O)COC(=O)c1cc2c(s1)CCC2)c1c(N)n(Cc2ccccc2)c(=O)[nH]c1=O | – | 4.61%
75 | Cc1ccc(C)c(-c2nc3ccc(N)cc3[nH]2)c1 | 4.86 µM (active) | –
76 | O=C(CSc1n[nH]c(-c2ccccc2)n1)c1ccc(O)c(O)c1 | 10 µM (active) | –
77 | O=C(O)CC(C(=O)O)n1nc(-c2ccccc2)cc1-c1ccccc1 (configuration not stated) | – | -0.27%
78 | c1ccc(CNc2ncnc3ccccc23)cc1 | 4.18 µM (active) | –

Row | SMILES | IC50 | inhibition
79 | Cc1csc(N/N=C/c2ccc(O)c([N+](=O)[O-])c2)n1 | 13.2 µM (active) | –
80 | Cc1cc(C)n2nc(C(=O)N/N=C/c3ccc(O)cc3)nc2n1 | 2.32 µM (active) | –
81 | O=C(Nc1ccc(CN2CCOCC2)cc1)c1ccc(N2CCCC2)c([N+](=O)[O-])c1 | – | -12.7%
82 | Cc1ccc(S(=O)(=O)n2nc(OC(=O)c3ccccc3C)cc2N)cc1 | – | 19.6%
83 | CC(C)(C)c1cc[n+](C2=C([O-])c3ccccc3C(=O)/C2=N\S(=O)(=O)c2ccccc2)cc1 | – | -13.2%
84 | O=C(COC(=O)CSc1ccc([N+](=O)[O-])cc1)NCCc1ccccc1 | – | -13.7%
85 | COc1cc(/C=C/C(=O)c2ccc([N+](=O)[O-])o2)ccc1O | 5.19 µM (active) | –
86 | CSC1=NS(=O)(=O)c2c(C)nn(C)c2S1 | – | 19.3%
87 | CC(/C=N/n1c(-c2n[nH]c3c2CCC3)n[nH]c1=S)=C\c1ccco1 | 49 µM (active) | –
88 | COc1ccc(N2CSC3=C(C#N)C(c4cc(OC)c(OC)cc4OC)CC(=O)N3C2)c(OC)c1 (configuration not stated) | 78.4 µM (active) | –
89 | CCN=c1scc(C)n1/N=C/c1cc(Br)c(O)c(Br)c1 | 6.61 µM (active) | –
90 | CCNc1ccc(Br)cc(C(=O)/C=C/c2ccc(Cl)cc2Cl)c1=O | – | -54.5%
91 | Nc1cc(C(=O)O)ccc1Nc1ccccc1 | 5.63 µM (active) | –
92 | COc1ccccc1-n1c(-c2cc(-c3ccco3)[nH]n2)n[nH]c1=S | – | 27.2%
93 | CC(=O)Oc1cc(O)c2c(=O)c(OC(C)=O)c(-c3ccc(OC(C)=O)c(OC(C)=O)c3)oc2c1 | 16.6 µM (active) | –
94 | Cc1cccc(C(=O)Nc2ccc(C(=O)N/N=C/c3ccc4c(c3)OCO4)cc2)c1 | – | -18.2%
95 | Cc1ccc(-c2cc(-c3ccco3)c(C#N)c(=O)[nH]2)cc1 | – | -5.39%
96 | O=C1CC(=O)N(Cc2ccco2)C(=O)N1 | – | 3.67%
97 | N=C1/C(=C\c2ccc(SCc3ccco3)o2)C(=O)N=C2SC=NN12 | – | -16%
98 | COc1cc(CNc2ccc(N3CCCCC3)cc2)ccc1OCC(=O)NC(C)(C)C | 4.51 µM (active) | –
99 | CN(C)c1ccc(NC(=O)c2cccc(N3C(=O)CCC3=O)c2)cc1 | 6.4 µM (active) | –
100 | CN(C)C(=O)c1c(-c2ccccc2)oc2ccc(O)cc12 | 17.2 µM (active) | –
101 | O=C(N/N=C/c1c[nH]c2ccccc12)c1ccc(O)c(O)c1 | 7.17 µM (active) | –
102 | O=C(NCC1CCCO1)c1ccc2c(c1)N(Cc1ccc(F)cc1)CCS2 (configuration not stated) | – | 26.3%

— PubChem BioAssay AID2501 (Southern Research Specialized Biocontainment Screening …, 2010)
